Screening data (PubChem)
This excerpt belongs to a sample that is enriched for hits.
CBX7 AlphaScr: CBX7 chromodomain binding inhibitors, primary screen, biochemical, AlphaScreen; AlphaScreen His6-CBX7 / biotin-H3K27me3 peptide binding; stronger effect = lower value; Chromobox protein homolog 7 (Homo sapiens), O95931; normalised signal (fraction of DMSO) (test concentration not listed); 1.1% of 66,000 active; in the data active means normalised signal below about 0.5
Target sequence (O95931 whole entry, looked up): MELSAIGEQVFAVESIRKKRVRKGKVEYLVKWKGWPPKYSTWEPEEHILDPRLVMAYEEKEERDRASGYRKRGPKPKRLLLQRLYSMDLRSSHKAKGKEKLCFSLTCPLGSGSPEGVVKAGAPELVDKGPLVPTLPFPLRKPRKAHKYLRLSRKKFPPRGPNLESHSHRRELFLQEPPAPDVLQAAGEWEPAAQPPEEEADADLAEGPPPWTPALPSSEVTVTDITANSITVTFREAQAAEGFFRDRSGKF
Hits are given with their value; n = inactive; ! = repeats disagree.

SMILES | CBX7 AlphaScr
O=C(COc1ccc(Br)cc1)Nc1ccc2oc(-c3cccnc3)nc2c1 | n
Cc1ccccc1-c1nc(CS(=O)(=O)CC(=O)N2CCC(Cc3ccccc3)CC2)c(C)o1 | 0.489
CCN(CC)CCCNC(=O)c1ccc2c(c1)N(Cc1c(F)cccc1Cl)C(=O)CS2 | n
CCOc1ccc(CNC(=O)CCC(=O)Nc2ccc3nc(N4CCCCC4)cc(C)c3c2)cc1 | n
COc1ccc(NC(=O)c2cc(-c3ccc4c(c3)OCO4)on2)cc1 | n
Cc1ccc(Cn2c(=O)cc(C(=O)NCc3ccccc3Cl)c3ccccc32)cc1 | n
O=C1Nc2ccccc2OC1CC(=O)N1CCN(c2ccccn2)CC1 (configuration not stated) | n
Cc1ccc2nsnc2c1NC(=O)c1cc(Cl)ccc1Cl | n
COCCCNc1nc(-c2ccc(Cl)cc2)nc2ccccc12 | n
CCN(CCCNC(=O)CCn1c(=O)[nH]c2ccccc2c1=O)c1cccc(C)c1 | n
Cc1ccc(CNC(=O)CCN2C(=O)COc3ccccc32)cc1 | n
CCCCCCCNC(=O)COc1ccc2c(c1)C(=O)CC(C)(C)O2 | n
Cc1onc(-c2ccccc2Cl)c1C(=O)NC1CCCCCCC1 | n
CC(=O)Nc1nnc(-c2ccc(Cn3c(-c4cscn4)nc4ccccc43)cc2)s1 | n
COc1cc2c(cc1OC)C(c1c(Cl)cccc1Cl)CC(=O)N2 (configuration not stated) | n
O=C(NCc1ccccn1)C1CCN(C(=O)c2cnn(-c3ccccc3)c2-n2cccc2)CC1 | n
CC1CN(S(=O)(=O)c2ccc(C(=O)Nc3nc(-c4ccncc4)cs3)cc2)CC(C)O1 (configuration not stated) | n
COc1ccc(Nc2cc(C(=O)NCc3cccnc3)c3ccccc3n2)cc1OC | n
O=C(CN1C(=O)COc2ccc(S(=O)(=O)N3CCOCC3)cc21)NC1CC1 | n
Cc1ccc(CC2CC(=O)N(c3cc(C)on3)C2=O)cc1 (configuration not stated) | n
O=C(Nc1ccc(-c2noc(-c3ccc(F)cc3)n2)cc1)c1ccc2c(c1)OCO2 | n
O=C(CN1C(=O)COc2ccc(S(=O)(=O)N3CCCCCC3)cc21)NCCC1=CCCCC1 | n
COc1cccc(OCC(O)CN2CCN(c3ccccn3)CC2)c1 (configuration not stated) | n
COc1ccc(CNc2ccc3c(c2)ncn3C)c(OC)c1 | n
COc1cccc(CNS(=O)(=O)c2ccc3[nH]cc(C(=O)O)c(=O)c3c2)c1 | n
SMILES | CBX7 AlphaScr
Cc1ccc(Nc2nc(-c3ccccc3)cs2)cc1Cl | n
CCCCNC(=O)CCc1nc(-c2ccc(OC)cc2)no1 | n
CCOC(CN1C(=O)Cn2cccc2C1C(=O)NC1CCCCC1C)OCC (configuration not stated) | n
COc1ccc(N2Cc3cccc(C(=O)Nc4ccccc4OC)c3C2=O)cc1 | n
COc1ccc(OC)c(NC(=O)CSc2nccn2-c2ccccc2)c1 | n
Cc1cc(C)cc(NC(=O)CSc2nccn2-c2ccccc2)c1 | n
CC(C)(C)c1ccc2c(c1)N(CC(=O)N1CCN(Cc3ccccc3)CC1)C(=O)CO2 | n
Cc1c(C(=O)Nc2ccccc2Br)oc2ccc(S(=O)(=O)N3CCCC3)cc12 | n
COc1ccc(-c2nc(-c3ccccc3)c(-c3ccc(Sc4ccccc4)cc3)[nH]2)cc1 | n
COc1c(-c2cc(-c3ccccc3)n[nH]2)c(O)c(OC)c2occc12 | n
c1ccc2c(-c3nc(C4CCCCC4)no3)cc(-c3ccncc3)nc2c1 | 0.49
COc1ccc(CCNc2nc(C)nc3sc(C)c(C)c23)cc1OC | n
COc1ccc(-c2nc3cc(F)c(Cl)cc3nc2-c2ccc(OC)cc2)cc1 | n
COc1ccc(-c2noc(-c3ccc(Br)cc3)n2)cc1OC | n
CCN1CCN(CCCNC(=O)COc2ccc3c(c2)C(=O)CC(C)(C)O3)CC1 | 0.453
Cc1ccn2c(NC3CCCCC3)c(-c3cccnc3)nc2c1 | n
O=C(C1CC1)N1CCc2cc(S(=O)(=O)NCc3ccc(F)cc3)ccc21 | n
COc1ccccc1CNc1ccc2c(c1)ncn2-c1ccc(C)cc1 | 0.22
COc1cc(/C=C/c2cc(C(F)(F)F)[nH]c(=O)n2)ccc1OCc1ccccc1F | n
CCCCN(CCCC)S(=O)(=O)c1ccc(C(=O)Nc2nnc(COC)o2)cc1 | 0.16
Cc1ccc(-c2ccc(=O)n(CC(=O)NCCCN3CCCCC3C)n2)cc1 (configuration not stated) | n
COc1ccccc1Nc1cc(C)nc2c(C)cccc12 | n
COc1ccc(CSc2nc3ccccc3[nH]2)cc1 | n
COc1cc(NC(=O)CCC2=NS(=O)(=O)c3ccccc3N2)cc(OC)c1 | n
O=C(NCCN1CCOCC1)c1cc(-c2cccc(Cl)c2)on1 | n
SMILES | CBX7 AlphaScr
Cc1cc(N2CCCCC2)nc2ccc(NC(=O)CCC(=O)N3CCCC(C)C3)cc12 (configuration not stated) | 0.48
CCCCCc1ccc(-c2ccc(C(=O)Nc3nc4ccc(OC)cc4s3)cc2)nc1 | n
Cc1ccc(-n2cc(-c3ccc4c(c3)OCO4)nc2SCC(=O)Nc2ccc3c(c2)OCO3)cc1 | n
COc1ccc(-c2nc(-c3cccnc3)no2)cc1OC | n
COc1ccc(C(NC(=O)CC(C)C)c2ccc3cccnc3c2O)cc1OC (configuration not stated) | 0.061
Cn1cnc(S(=O)(=O)NCc2ccccc2)c1 | n
CCOC(=O)c1c(NC(=O)COc2ccc(CC)cc2)sc2c1CCCC2 | n
COc1cc2c(C(=O)N3CCCCCC3)cn(CC(C)C)c(=O)c2cc1OC | n
O=C(NCCc1ccc(Cl)cc1)c1cc(-c2ccncc2)nc2ccccc12 | n
Cc1ccc(C)c(-c2csc(Nc3ccc(F)cc3)n2)c1 | n
CC(C(=O)NCc1ccccn1)N1C(=O)COc2ccc(Cl)cc21 (configuration not stated) | n
CCN(CCCNC(=O)Cc1cn(C)c2ccccc12)c1cccc(C)c1 | 0.316
CCN(CC)CCn1c(=N)n(CC(O)COc2ccccc2C)c2ccccc21 (configuration not stated) | n
Cc1ccc(-n2cc(-c3ccc4c(c3)OCO4)nc2SCC(=O)Nc2cc(C)cc(C)c2)cc1 | 0.49
CCOc1ccc(NC2c3ncccc3C(=O)N2Cc2ccc(F)cc2)cc1 (configuration not stated) | 0.5
Cc1ccc(-c2nn(CC(=O)NCCN3CCOCC3)c(=O)c3ccccc23)cc1 | n
O=C1c2cccnc2C(Nc2ccc(Cl)cc2)N1Cc1ccc(F)cc1 (configuration not stated) | 0.37
CCCN(CCC)CCCNC(=O)c1cc2c(-c3ccc(Cl)cc3)nn(C)c2s1 | n
CN(C1CCCCC1)S(=O)(=O)c1ccc(C(=O)Nc2nnc(C3CC3)o2)cc1 | 0.028
Cc1nc(NCCc2ccc3c(c2)OCCO3)c2cc(-c3ccccc3)sc2n1 | 0.36
O=C(CSc1nccn1-c1ccc(Cl)cc1)Nc1cccc(C(F)(F)F)c1 | 0.451
CC(C)(O)C#Cc1ccc(C(=O)NCc2ccncc2)cc1 | n
COc1ccc(-c2nc(-c3cccc(F)c3)[nH]c2-c2ccc(OC)cc2)cc1 | n
COc1ccc(OCc2nc(C#N)c(N3CCN(c4ccc(OC)cc4)CC3)o2)cc1 | n
Fc1cc2nc(-c3ccccc3)c(-c3ccccc3)nc2cc1Cl | n
Cc1ccc2c(c1)N(CCC(=O)NCc1cccnc1)C(=O)CO2 | n
COC(=O)CNc1c(-c2ccccn2)nc2ccc(Br)cn12 | 0.063
O=C(NCC1CCCO1)c1cc2n(n1)C(C(F)(F)F)CC(c1cccs1)N2 (configuration not stated) | n
